Here are results for 54 molecules from ChEMBL document CHEMBL4513216, “Probing the Open Global Health Chemical Diversity Library for Multistage-Active Starting Points for Next-Generation Antimalarials” (ACS Infect Dis, 2020).

Hit rate of the full screen: of about 69,000 compounds, about 8,600 (12%) showed an effect of 50% or more. Shown is part of a subset that was picked to be rich in strong results.

This experiment deals with Plasmodium berghei. The experiment is described as follows: Screen against P. berghei liver stage (PbLuc), transformed with Luciferase, at 10uM. Conditions: tested at 10 uM. The experiment is classed as functional, HepG2.
Regarding `O=C(N1CCCC1)N1CCC2(CCN(Cc3ccccn3)C2=O)C1` (centres undefined), the INHIBITION is listed as 15.6%. Next, `Cc1cc(C)n(-c2ccc(CNCc3cccc(C#N)c3)cn2)n1`: -12.63%. With `Cc1ccc(CN2CCN(C3CCCC3)CC2CCO)o1` (centres undefined) the figure was 50.9%; with `CCN(CC)Cc1ccc(C(=O)N2CCCC2Cn2cccn2)o1` (centres undefined), 4.05%. With `CC(C)CNC(=O)[C@H]1CCS(=O)(=O)[C@@H]2CN(Cc3cccnc3)C[C@H]12` the figure was 12.5%; with `CCN1CCN(c2nc3cn(-c4cnn(CC)c4)c(=O)c-3c[nH]2)CC1`, 36.6%; with `CCc1nc(C)c(C(=O)NCCNC(=O)c2cccs2)s1`, 58%. As to `Cc1ccc(C(C)NC(=O)N2CCCN(CC(F)F)CC2)s1` (centres undefined), the INHIBITION worked out at 60.9%. With `CC(C)CN(CC(O)c1ccccc1)C(=O)Nc1nccs1` (centres undefined) the figure was -10.9%. In the case of `CCOCCN1CCC(C(=O)c2cc(F)ccc2F)CC1`, the INHIBITION came to 60.5%. Next, `COc1c(C2CCCN2C(=O)c2c(C)noc2C)c(C)nn1C` (centres undefined): 19.4%; `C[C@@H]1CN(CCCOc2ccc(F)cc2)CC[C@@]1(O)C1CCOCC1`: 7.24%. Regarding `O=C1O[C@@H]2CN(c3ccc(Cl)cn3)C[C@@H]2N1CCc1ccc(F)cc1`, the INHIBITION worked out at -2.04%.

Take `COCc1ncc(CN2C[C@@H](C(=O)O)[C@H](C(C)C)C2)cn1`: the INHIBITION is given as 24.2%.

With `Cc1noc2ncc(C(=O)N3CCCC(n4cccn4)C3)cc12` (centres undefined), the INHIBITION was found to be 27.8%.

In the case of `CC1Cc2ccccc2N1C(=O)Cn1nc(-c2cccs2)cc(N)c1=O` (centres undefined), the INHIBITION stood at 18.3%.

Consider `CN(CC(=O)NC1CC1)C(=O)c1csc(Br)c1`, for which the INHIBITION is listed as 37.2%. Next, `CC(=O)c1c(C)nn(CC(=O)N2Cc3cnc(C(C)(C)C)nc3C2)c1C`: -10.4%. Next, `NCC1Cc2cc(Oc3cc(F)c(CN4CCCC4)c(F)c3)ccc2O1` (centres undefined): 74%; `Cc1nn(C)c(Cl)c1C1CCCN1C(=O)c1ccncc1` (centres undefined): 38.5%. Regarding `COc1cc(CNCc2ccnc(N3CCCCC3)c2)cc(OC)c1`, the INHIBITION came out at 80.9%. With `O=C(Cc1ccsc1)N1CCCCC1c1ccn2ccnc2n1` (centres undefined) the figure was 47.1%; with `CN1C(=O)CC(c2cnn(C)c2)C12CCN(C(=O)C1CC=CC1)CC2` (centres undefined), -16.5%.

For `C[C@H]1C(=O)NC[C@H]2CN(Cc3ccccc3)C[C@H]21`, the INHIBITION was found to be -9.27%. In the case of `CS(=O)(=O)Nc1ccn(Cc2ccc(Br)cc2)n1`, the INHIBITION is 49.9%. Next, `CCC(O)CN(C)Cc1nnc2ccccn12` (centres undefined): 61.8%; `Cc1cc(-c2cnc(C(C)C)nc2CN(C)C(=O)c2ccccn2)on1`: 30.4%. Turning to `O[C@H]1CN(Cc2ccnc(N3CCCC3)n2)CC[C@@]12CCCO2`, the INHIBITION turned out to be -14.2%. Next, `CC(NCc1ccc(Cl)o1)c1nnc2n1CCCC2` (centres undefined): 15.1%; `O=C(O)c1cccc(N2CCC(Oc3cccc(F)c3)CC2)n1`: 35%.

`c1ccc(COC[C@@H]2CCC[C@@]23CNCCO3)nc1`: the INHIBITION is 72%. With `OC(CN1CCC(c2ccn[nH]2)CC1)c1ccc(F)cc1` (centres undefined) the figure was -12.2%; with `NCc1n[nH]c(-c2ccc(Br)cc2)n1`, -34.4%; with `CC(C)(C)c1ncc(C(=O)NCCNc2ncccn2)s1`, -39.3%. Next, `Cc1cc(C2CCCN2C(=O)NCc2cccc(F)c2)on1` (centres undefined): 23.2%; `COc1cccc(-n2cc3[nH]c(=O)n(C(C)C)n3c2=O)c1`: -34%. Next, `Cc1nnc2n1CCN(CCOc1ccccc1C#N)C2`: 58.5%; `Cc1ccc2c(c1)CN(C(=O)c1ccccc1F)C(CN(C)C)CO2` (centres undefined): 23.9%.

With `CNC(=O)[C@@H]1CC[C@@H]2[C@@H](CCN2Cc2cn(C)c3ccccc23)O1`, the INHIBITION is on record as -20.1%. Take `c1ccc(-c2nnc(CN3C[C@H]4CC[C@@H](C3)N(CC3CCC3)C4)o2)cc1`: the INHIBITION was determined as 46.6%. Next, `CC1(C)CC(n2cc3nc(N)[nH]cc-3c2=O)CC(C)(C)N1`: 3.47%; `Nc1nc(CN2CCCC2Cn2cncn2)nc2ccccc12` (centres undefined): -26.22%. With `COCCN(Cc1cnn(C)c1)CC1CCN(C(C)C)CC1` the figure was 33.7%; with `Cn1cc(-c2ncnc3c2CCN(CC2CCOC2)CC3)cn1` (centres undefined), 25.8%; with `c1cncc(N2CCCn3nnc(CN4CCCCC4)c3C2)c1`, 70.3%.

For `CC(=O)NC1CCCN(C(=O)Nc2cnc3c(cnn3C(C)C)c2)C1` (centres undefined), the INHIBITION was 4.31%. Next, `COc1ccc2c(c1)OCC(Cc1ccc(CN)cn1)C2` (centres undefined): -45.5%; `Cn1cccc1C(=O)N1CCC2(CC1)CN(c1cncnc1)C(=O)CO2`: 11.4%. Consider `COC(=O)C(C)(C)NC(=O)C1CC(=O)N(CC2CC2)C1` (centres undefined), for which the INHIBITION is given as 25.1%. Next, `Cc1cc(N2Cc3cnn(CCO)c3C2)nc(-c2ccccc2)n1`: -81.1%. As to `COCc1nc2ncc3c(=O)n(-c4ccccc4OC)ccc3n2n1`, the INHIBITION worked out at 66.9%. With `c1ccc(CNc2ccccc2N2CCCC2)nc1` the figure was 74.8%. Next, `CCC(=O)N1CCCC(Cn2cc(-c3ccc(F)cc3)nn2)C1` (centres undefined): -14.2%; `COCC(=O)N1CC[C@]2(O)CCN(Cc3ccsc3)C[C@@H]2C1`: 10.5%.
